# WRN helicase inh – inhibitors of human WRN helicase; Q14191; WRN helicase unwinding, fluorescent forked duplex, kinetic; Potency, µM (top dose mostly 114 µM), usual class: inhibitors; actives 0.46% (n = 360,000); note: nearly all actives have a fitted effect of over 55% in size
#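 Kinetic red-fluorescence monitoring (525/598 nm) tracks WRN helicase activity after 100 nM fluorophore-quencher forked duplex and 2 mM ATP are added to 20 nM enzyme pretreated 15 min at room temperature with compound.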
# RECQ1 inh-1 – blocks DNA unwinding by human RECQ1; Potency, µM (highest dose often 57.3 µM), actives largely listed as inhibitors; RECQ1 DNA unwinding, red fluorescence kinetic read; actives 0.54% (n = 240,000); P46063; note: nearly all actives have a fitted effect of over 30% in size
# Target sequence (P46063 whole entry, looked up): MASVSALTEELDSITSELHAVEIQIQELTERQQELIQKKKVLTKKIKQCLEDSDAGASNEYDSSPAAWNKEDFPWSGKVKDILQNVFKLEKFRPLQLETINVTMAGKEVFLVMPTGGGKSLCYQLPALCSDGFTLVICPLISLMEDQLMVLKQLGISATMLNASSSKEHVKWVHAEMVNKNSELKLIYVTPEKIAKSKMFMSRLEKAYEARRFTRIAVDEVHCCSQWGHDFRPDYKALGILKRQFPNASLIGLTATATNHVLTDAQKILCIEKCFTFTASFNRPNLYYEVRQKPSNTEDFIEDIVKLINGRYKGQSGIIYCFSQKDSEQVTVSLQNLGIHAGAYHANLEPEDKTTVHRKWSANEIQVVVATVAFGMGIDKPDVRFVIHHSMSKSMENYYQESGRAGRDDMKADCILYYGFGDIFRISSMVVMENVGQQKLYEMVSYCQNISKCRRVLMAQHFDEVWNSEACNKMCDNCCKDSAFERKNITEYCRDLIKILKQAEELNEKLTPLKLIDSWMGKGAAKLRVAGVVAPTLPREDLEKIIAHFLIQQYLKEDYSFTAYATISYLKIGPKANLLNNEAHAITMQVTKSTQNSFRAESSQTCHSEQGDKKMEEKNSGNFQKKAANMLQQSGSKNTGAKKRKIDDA
#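 50 nM RECQ1T1 preincubated 15 min with compound in Tris pH 8.0 buffer with MgCl2, DTT, Tween-20 and 2.5 ug/ml poly(dI-dC); started with 200 nM TAMRA/BHQ-2 forked duplex and 2 mM ATP. Unwinding read as fluorescence (525/598 nm), two reads 2 h apart.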
# APEX1 inh – inhibitors of human APE1 endonuclease. P27695. recombinant APE1, TAMRA/BHQ-2 abasic DNA cleavage fluorescence. Potency, µM (titrated, usually from 65.8 µM), usual class: inhibitors. actives 0.35% (n = 350,000). AID 2517; note: nearly all actives have a fitted effect of over 55% in size
#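 Kinetic fluorescence read (525 ex/598 em nm, three reads 60 s apart) of AP-site incision; signal = third minus first read. Enzyme 0.75 nM, dual-labelled THF duplex 50 nM, compound preincubation 15 min RT.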
# BLM helicase inh – inhibitors of human Bloom syndrome helicase BLM; P54132; recombinant BLM DNA unwinding, fluorescence dequenching; Potency, µM (top dose mostly 56.1 µM), usual class: inhibitors; actives 0.2% (n = 350,000); AID 2528; note: nearly all actives have a fitted effect of over 35% in size
# FEN1 inhibitor – human FEN1 inhibition. Potency, µM (top dose mostly 114 µM), usual class: inhibitors. AID 588795. actives 0.35% (n = 390,000). P39748. Recombinant FEN1 flap cleavage, fluorescence, 15 min; note: nearly all actives have a fitted effect of over 65% in size
#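 In this screen, 50 nM flap DNA substrate was added to 10 nM FEN1 pretreated with compound for 15 min at room temperature; cleavage was followed with reads at 0 and 15 min, and Hill fitting gave concentration–response parameters.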
# RECQ1 conf – confirmation of human RECQ1 helicase inhibitors | Potency, µM (titrated, usually from 229 µM), most hits filed as inhibitors | RECQ1 helicase DNA unwinding, fluorescence | shares compounds with RECQ1 inh-1 | actives 28% (n = 610); note: nearly all actives have a fitted effect of over 45% in size
# ADP FP counter – displaces ADP in a fluorescence polarization counter-screen for RECQ1 hits. actives 27% (n = 530). shares compounds with RECQ1 inh-1. Potency, µM (titrated, usually from 228 µM), hits mostly inhibitors. ADP fluorescence polarization displacement counterscreen; note: nearly all actives have a fitted effect of over 45% in size
# RECQ1 inh-2 – RECQ1 helicase inhibition confirmed, round 2 | recombinant RECQ1 DNA unwinding, red fluorescence | Potency, µM (top dose mostly 119 µM), actives largely listed as inhibitors | AID 504841 | shares compounds with RECQ1 inh-1 | actives 15% (n = 1,100); note: nearly all actives have a fitted effect of over 50% in size
# Numbers stand for hits; 0 = inactive; ? = inconclusive; - = not tested or not shown; [ ] = another dose, or the depositor's remark. Shown are actives, neighbours in structure and some others; about 0.87% of the full set was active somewhere. Calls come from the whole dose curve; as a rule, active = well fitted curve in the direction sought with a large enough effect; inconclusive = small, poorly fitted or top-dose-only effect, or another doubt; inactive = no such curve, though single readings can be large; an effect the other way counts as inactive or inconclusive.
SMILES,WRN helicase inh,RECQ1 inh-1,APEX1 inh,BLM helicase inh,FEN1 inhibitor,RECQ1 inh-2,others
COc1cc(C(=O)NC(=S)Nc2ccc(N3CCCC3)cc2)cc(OC)c1OC,0,?,0,0,0,0,
CNc1ccccc(C(=O)/C=C/c2ccccc2OC)c1=O,?,25µM,0,0,0,?,
O=C(NCc1ccccn1)C1CCN(S(=O)(=O)c2cc(Cl)ccc2Cl)CC1,0,?,0,0,0,0,
COc1ccc(-n2c(CNc3ccc(C)cc3)nnc2SCC(=O)Nc2nc(-c3ccccc3)cs2)cc1,0,0,0,0,0,-,
Cc1c(CCC(=O)NCCc2ccccc2F)c(=O)oc2cc(O)ccc12,-,-,-,0,0,-,
CC(=O)N[C@@H](C=O)[C@H](O)[C@H](O)[C@@H](O)CO,-,-,0,-,-,-,
CC1O[C@@H](O[C@H]2C(Oc3cc(O)c4c(=O)cc(-c5ccc(O)cc5)oc4c3)OC(CO)C(O)C2O)C(O)C(O)C1O (some centres undefined),-,0,0,0,-,-,
CCC(/C=C1\Sc2ccc(OC)cc2N1CCO)=C\c1sc2ccc(OC)cc2[n+]1CCO,50µM,13µM,?,?,35µM,45µM,
CCc1ccc(NC(=O)CSc2nc3ccsc3c(=O)n2CCCCCC(=O)O)cc1,0,0,0,0,0,-,RECQ1 conf=0;ADP FP counter=0
Cc1cc(C)c(NC(=O)C(C)n2nc(-c3ccc(C)c(C)c3)ccc2=O)c(C)c1 (centres undefined),-,-,-,0,0,-,
O=C(CSc1ccc(Cl)cc1)N1CCN(c2c(Cl)cccc2[N+](=O)[O-])CC1,0,8.91µM,0,0,0,0,RECQ1 conf=0;ADP FP counter=0
COCCn1c(N)c(C(=O)NCC2CCCO2)c2nc3ccccc3nc21 (centres undefined),0,?,?,?,0,0,
O=C(O)c1cccc(N2C(=O)/C(=C/c3ccc(SCc4ccc(Cl)cc4)o3)SC2=S)c1,18µM,22µM,10µM,0,?,-,RECQ1 conf=0
O=C(CCc1ccccc1)NC(=S)Nc1cc(C(F)(F)F)ccc1N1CCOCC1,0,?,0,0,0,0,
O=C(CCn1cnc2ccccc2c1=O)Nc1cccc(Cl)c1,0,0,0,0,0,-,
COc1ccc(CNC(=O)c2oc3c(c2C)-c2nn(Cc4ccc(Cl)cc4)cc2CC3)cc1,-,-,-,0,0,-,
Cc1nnc(NC(=O)CSc2nnc(-c3ccc(S(=O)(=O)N4CCCC4)cc3)n2C)s1,0,0,0,0,0,-,RECQ1 conf=0;ADP FP counter=0
COc1ccc(NS(=O)(=O)c2cccc(NC(=O)c3ccc(S(=O)(=O)N4CCCCCC4)cc3)c2)cc1,0,0,0,0,0,-,RECQ1 conf=0;ADP FP counter=0
CC(=O)OC1CCC2C3CCc4cc(O)ccc4C3CCC12C (centres undefined),0,16µM,-,0,0,-,RECQ1 conf=0;ADP FP counter=8.9µM
O=C(O)CCCCCNC(=O)CCn1cnc2ccccc2c1=O,0,0,0,0,0,-,RECQ1 conf=0;ADP FP counter=0
CCN(CC)C(=O)CC(c1ccccc1)c1ccco1 (centres undefined),0,?,0,0,0,?,
Cc1ccc(C(=O)c2cc([N+](=O)[O-])ccc2N2CCCCC2)c(C)c1,0,1.58µM,0,0,0,0,
Cc1ccc(O)c(N=Cc2cc(Cc3ccccc3)cc([N+](=O)[O-])c2O)c1,?,13µM,0,0,?,?,RECQ1 conf=56µM;ADP FP counter=45µM
Cc1ccc(OCCSc2nc3ccc(NC(=O)c4ccco4)cc3s2)cc1,-,-,-,0,0,-,
O=C(CC(NC(=O)c1ccccc1)c1ccccc1)OCc1nc(-c2cccc(Cl)c2)no1 (centres undefined),-,-,-,-,0,-,
SMILES,WRN helicase inh,RECQ1 inh-1,APEX1 inh,BLM helicase inh,FEN1 inhibitor,RECQ1 inh-2,others
CCC(=O)/C=C1/Sc2ccccc2N1CC,0,0,0,0,0,-,
Cc1ccc(C(=O)c2sc(Nc3ccccc3)c(S(=O)(=O)c3ccccc3)c2N)c(C)c1,-,-,-,0,0,-,
O=C1[C@H](Cc2ccccc2)NC/C=C\C[C@@H](c2ccc(Cl)cc2)N1Cc1ccccc1,-,-,-,-,0,-,
CCOC(=O)c1cc2c(=O)n3ccccc3nc2n(Cc2ccco2)c1=NC(=O)c1cccc(C)c1,-,-,-,0,0,-,
COc1ccc(NS(=O)(=O)c2ccc(O)c(NC(=O)c3ccc(S(=O)(=O)N4CCCCCC4)cc3)c2)cc1,0[11.6 µM],0,0,0,0,-,RECQ1 conf=0;ADP FP counter=0
CCOC(=O)C1CCCN(C(=O)Cn2ncc3c(C)n(Cc4ccccc4Cl)c(C)c3c2=O)C1 (centres undefined),-,-,-,0,0,-,
O=C(O)c1ccccc1-c1c2ccc(=O)cc-2oc2cc(O)ccc12,-,32µM,28µM,32µM,-,79µM,RECQ1 conf=112µM;ADP FP counter=0.5µM
CCc1cccc(NC(=O)Cn2cc(C(=O)c3ccncc3)c(=O)c3cc(C)c(C)cc32)c1,-,-,-,0,0,-,
CCOc1ccccc1C(=O)N(Cc1ccco1)Cc1ccccc1F,-,-,-,0,0,-,
COc1ccc(-n2c(Cc3cccn3C)nnc2SCC(=O)Nc2ccc(C(C)=O)cc2)cc1,0,22µM,0,0,0,0,
